# Source: PubChem BioAssay (EPA / NIEHS)
# Inconclusive results are not listed. Some compounds were tested as several samples or in several runs, with calls that do not always agree. Active and inactive are the calls of the source. Rule for the calls: active = hit-call score of the fitted dose curve at least 0.9, where 1 is the maximum; inconclusive = response in the unintended direction; inactive = score below 0.9.
# Assays:
# [1] = molecular target: Retinoic acid receptor alpha (Homo sapiens) (UniProt P10276); experiment: NVS_NR_hRARa_Agonist: NovaScreen (NVS) Nuclear Receptor Binding Assay for human Retinoic Acid Alpha Receptor Agonism (RAR) (AID 2283361)
# Method in brief: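 Readout is time-resolved fluorescence resonance energy transfer after a 2 h exposure of cell-free extracted receptor protein. Initial testing used 25 uM in duplicate, with concentration-response follow-up for active chemicals.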
# [2] = molecular target: Glucocorticoid receptor (Homo sapiens) (UniProt P04150); experiment: NVS_NR_hGR: NovaScreen (NVS) Nuclear Receptor Binding Assay for human Glucocorticoid Receptor (GR) (AID 2283363)
# Method in brief: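 Competitive displacement of a labelled ligand was measured on cell-free receptor preparations after 16 h exposure. Initial testing used 25 uM in duplicate with plate controls; confirmed actives went into concentration series.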
# [3] = molecular target: Nuclear receptor subfamily 1 group I member 2 (Homo sapiens) (UniProt O75469); experiment: NVS_NR_hPXR: NovaScreen (NVS) Nuclear Receptor Binding Assay for human Pregnane X Receptor (PXR) (AID 2283365);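 note: a drop in FRET signal versus DMSO baseline means the compound binds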
# Method in brief: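 Read-out: TR-FRET, human PXR, 2 h post-dosing, cell-free. Loss of signal vs DMSO taken as binding activity; 25 uM primary, concentration series secondary.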
# [4] = molecular target: PGR (gene 5241) (UniProt P06401); experiment: NVS_NR_hPR: NovaScreen (NVS) Nuclear Receptor Binding Assay for human Progestron Receptor (PR) (AID 2283360);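 note: active means loss of bound radioligand signal versus DMSO baseline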
# Method in brief: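 Radioligand competition binding on receptor extracted from T47D cells, read by scintillation counting 18 h after dosing. Loss of signal versus DMSO; primary screen in duplicate at 25 uM, actives followed in concentration series.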
# [5] = molecular target: rat Serotonin Transporter (SERT), Slc6a4 (gene 25553) (UniProt P31652); experiment: NVS_TR_rSERT: NovaScreen (NVS) Transporter Assay for rat Serotonin Transporter (SERT) (AID 2283375)
# Method in brief: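 Using rat forebrain membrane SERT, test chemicals compete with a radioligand for 1 hour, and bound counts are taken by filter-based scintillation. Screening starts at 25 uM in duplicate, followed by concentration series for actives.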
# [6] = molecular target: rat Androgen Receptor (AR), Ar (gene 24208) (UniProt P15207); experiment: NVS_NR_rAR: NovaScreen (NVS) Nuclear Receptor Binding Assay for rat Androgen Receptor (AR) (AID 2283366)
# Method in brief: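 Cell-free radioligand binding on extracts of prostate from testosterone-pretreated rats, read by filter-based scintillation counting 18 h after dosing. Loss of bound signal fitted positively versus DMSO; primary screen in duplicate at 25 uM, actives followed up in concentration series.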
# [7] = molecular target: human Thyroid Receptor Alpha (TRa), THRA (gene 7067) (UniProt P10827); experiment: NVS_NR_hTRa_Antagonist: NovaScreen (NVS) Nuclear Receptor Binding Assay for human Thyroid Receptor Alpha Antagonism (TRa) (AID 2283362)
# Method in brief: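 In this biochemical format, receptor protein is dosed with chemical and read after 1 hour via AlphaLISA. Decreases from the DMSO baseline indicate antagonist activity; screening used 25 uM in duplicate before concentration-response confirmation.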
# [8] = molecular target: guinea pig Sigma Receptor, Non-selective Binding, SIGMAR1 (gene 100135589) (UniProt Q60492); experiment: NVS_OR_gSIGMA_NonSelective: NovaScreen (NVS) Nuclear Receptor Binding Assay for guinea pig Sigma Receptor, Non-selective Binding (AID 2283367)
# Description: NVS_OR_gSIGMA_NonSelective is a biochemical, single-readout assay that uses extracted gene-proteins from Guinea pig brain membranes in a tissue-based cell-free assay. Measurements were taken 1 hour after chemical dosing in a 48-well plate.NVS_OR_gSIGMA_NonSelective is one of one assay component(s) measured or calculated from the NVS_OR_gSIGMA_NonSelective assay. It is designed to make measurements of radioligand binding, a form of binding reporter, as detected with scintillation counting signals by Filter-based radiodetection technology.Data from the assay component NVS_OR_gSIGMA_NonSelective was analyzed into 1 assay endpoint. This assay endpoint, NVS_OR_gSIGMA_NonSelective, was analyzed in the positive analysis fitting direction relative to DMSO as the negative control and baseline of activity. Using a type of binding reporter, loss-of-signal activity can be used to understand changes in the binding as they relate to the gene Sigmar1. Furthermore, this assay endpoint can be referred to as a primary readout, because the performed assay has only produced 1 assay endpoint. To generalize the intended target to other relatable targets, this assay endpoint is annotated to the misc protein intended target family, where the subfamily is chaperone. […]
# Sequence of PGR (gene 5241) (P06401 whole entry, looked up): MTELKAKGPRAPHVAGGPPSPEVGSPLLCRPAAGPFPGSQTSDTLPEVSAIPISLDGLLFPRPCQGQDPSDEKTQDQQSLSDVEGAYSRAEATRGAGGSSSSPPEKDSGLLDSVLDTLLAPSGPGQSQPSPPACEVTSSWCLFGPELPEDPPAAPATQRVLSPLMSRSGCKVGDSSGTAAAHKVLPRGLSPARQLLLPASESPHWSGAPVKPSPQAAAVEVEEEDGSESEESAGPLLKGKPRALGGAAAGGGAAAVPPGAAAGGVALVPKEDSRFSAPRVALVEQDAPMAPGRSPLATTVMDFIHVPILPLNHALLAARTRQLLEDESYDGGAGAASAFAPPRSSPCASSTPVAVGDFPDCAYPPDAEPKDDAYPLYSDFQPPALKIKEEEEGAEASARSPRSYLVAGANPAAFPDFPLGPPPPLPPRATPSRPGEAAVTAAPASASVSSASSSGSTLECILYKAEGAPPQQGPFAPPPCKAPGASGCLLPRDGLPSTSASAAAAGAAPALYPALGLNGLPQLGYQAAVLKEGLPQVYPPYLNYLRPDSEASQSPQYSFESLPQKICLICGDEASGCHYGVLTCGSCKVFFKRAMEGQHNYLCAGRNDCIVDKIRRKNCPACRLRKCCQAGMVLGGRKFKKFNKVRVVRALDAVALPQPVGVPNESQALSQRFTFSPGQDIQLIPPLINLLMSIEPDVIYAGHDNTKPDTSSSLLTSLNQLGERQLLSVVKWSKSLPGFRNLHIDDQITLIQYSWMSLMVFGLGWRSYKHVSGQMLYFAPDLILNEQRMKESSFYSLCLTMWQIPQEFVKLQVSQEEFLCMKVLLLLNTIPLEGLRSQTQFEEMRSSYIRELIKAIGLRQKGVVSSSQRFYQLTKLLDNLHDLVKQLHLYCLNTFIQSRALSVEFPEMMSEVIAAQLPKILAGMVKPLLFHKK
# Sequence of Retinoic acid receptor alpha (Homo sapiens) (P10276 whole entry, looked up): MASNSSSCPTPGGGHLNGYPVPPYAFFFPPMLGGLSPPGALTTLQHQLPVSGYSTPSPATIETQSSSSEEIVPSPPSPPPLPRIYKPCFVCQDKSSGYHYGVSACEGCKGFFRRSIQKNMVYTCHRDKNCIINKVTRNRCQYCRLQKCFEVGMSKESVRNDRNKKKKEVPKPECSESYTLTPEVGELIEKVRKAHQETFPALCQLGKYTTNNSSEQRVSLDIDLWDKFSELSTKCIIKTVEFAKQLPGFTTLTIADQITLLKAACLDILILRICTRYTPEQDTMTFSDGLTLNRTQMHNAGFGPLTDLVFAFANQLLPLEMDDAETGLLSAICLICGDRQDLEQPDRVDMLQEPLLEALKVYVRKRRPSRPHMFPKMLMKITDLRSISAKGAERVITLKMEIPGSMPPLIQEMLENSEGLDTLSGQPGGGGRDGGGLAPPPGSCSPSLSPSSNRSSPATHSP
# Sequence of Nuclear receptor subfamily 1 group I member 2 (Homo sapiens) (O75469 whole entry, looked up): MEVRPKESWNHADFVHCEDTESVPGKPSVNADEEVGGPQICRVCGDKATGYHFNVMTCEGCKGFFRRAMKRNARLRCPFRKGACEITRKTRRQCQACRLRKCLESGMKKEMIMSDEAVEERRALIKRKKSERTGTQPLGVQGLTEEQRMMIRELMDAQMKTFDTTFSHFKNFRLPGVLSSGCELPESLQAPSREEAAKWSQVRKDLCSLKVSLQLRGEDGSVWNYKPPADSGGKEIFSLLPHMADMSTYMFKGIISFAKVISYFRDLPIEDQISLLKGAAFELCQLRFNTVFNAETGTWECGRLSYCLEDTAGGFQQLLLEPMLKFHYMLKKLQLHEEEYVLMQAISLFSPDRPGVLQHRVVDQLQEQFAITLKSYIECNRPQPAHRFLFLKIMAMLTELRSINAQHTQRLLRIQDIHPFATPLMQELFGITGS
# Sequence of human Thyroid Receptor Alpha (TRa), THRA (gene 7067) (P10827 whole entry, looked up): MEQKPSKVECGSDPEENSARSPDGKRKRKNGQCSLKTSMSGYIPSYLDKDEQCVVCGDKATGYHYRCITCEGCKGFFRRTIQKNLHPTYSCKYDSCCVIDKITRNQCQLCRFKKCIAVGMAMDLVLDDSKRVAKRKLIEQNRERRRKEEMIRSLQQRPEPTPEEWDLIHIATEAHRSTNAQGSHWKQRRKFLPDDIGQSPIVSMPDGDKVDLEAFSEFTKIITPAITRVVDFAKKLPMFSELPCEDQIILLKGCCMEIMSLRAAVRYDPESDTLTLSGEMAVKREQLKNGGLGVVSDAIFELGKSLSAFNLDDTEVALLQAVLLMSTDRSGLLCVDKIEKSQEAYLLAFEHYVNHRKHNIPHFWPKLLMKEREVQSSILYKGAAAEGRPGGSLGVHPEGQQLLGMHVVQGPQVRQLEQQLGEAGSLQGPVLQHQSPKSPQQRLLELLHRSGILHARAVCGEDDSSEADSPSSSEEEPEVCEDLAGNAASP
# Sequence of Glucocorticoid receptor (Homo sapiens) (P04150 whole entry, looked up): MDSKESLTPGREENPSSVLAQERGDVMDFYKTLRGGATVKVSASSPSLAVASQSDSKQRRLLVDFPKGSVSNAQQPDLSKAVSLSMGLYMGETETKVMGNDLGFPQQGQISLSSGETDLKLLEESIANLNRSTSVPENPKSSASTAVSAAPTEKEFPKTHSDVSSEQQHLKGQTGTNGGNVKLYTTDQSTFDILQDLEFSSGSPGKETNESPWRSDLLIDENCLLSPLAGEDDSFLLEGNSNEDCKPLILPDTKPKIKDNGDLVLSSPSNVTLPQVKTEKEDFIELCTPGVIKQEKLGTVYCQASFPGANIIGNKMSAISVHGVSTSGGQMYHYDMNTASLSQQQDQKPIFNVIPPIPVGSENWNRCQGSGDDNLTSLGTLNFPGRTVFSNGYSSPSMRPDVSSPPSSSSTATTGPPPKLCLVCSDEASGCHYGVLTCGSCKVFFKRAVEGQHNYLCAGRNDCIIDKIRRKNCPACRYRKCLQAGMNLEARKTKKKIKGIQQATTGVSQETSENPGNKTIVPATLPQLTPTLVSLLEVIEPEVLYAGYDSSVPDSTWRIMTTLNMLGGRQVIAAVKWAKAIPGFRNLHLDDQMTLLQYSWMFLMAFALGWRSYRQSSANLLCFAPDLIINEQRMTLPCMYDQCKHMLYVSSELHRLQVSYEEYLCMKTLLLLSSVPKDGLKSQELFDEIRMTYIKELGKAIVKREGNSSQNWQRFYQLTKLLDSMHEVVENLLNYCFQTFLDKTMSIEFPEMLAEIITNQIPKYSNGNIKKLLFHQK
# Sequence of rat Serotonin Transporter (SERT), Slc6a4 (gene 25553) (P31652 whole entry, looked up): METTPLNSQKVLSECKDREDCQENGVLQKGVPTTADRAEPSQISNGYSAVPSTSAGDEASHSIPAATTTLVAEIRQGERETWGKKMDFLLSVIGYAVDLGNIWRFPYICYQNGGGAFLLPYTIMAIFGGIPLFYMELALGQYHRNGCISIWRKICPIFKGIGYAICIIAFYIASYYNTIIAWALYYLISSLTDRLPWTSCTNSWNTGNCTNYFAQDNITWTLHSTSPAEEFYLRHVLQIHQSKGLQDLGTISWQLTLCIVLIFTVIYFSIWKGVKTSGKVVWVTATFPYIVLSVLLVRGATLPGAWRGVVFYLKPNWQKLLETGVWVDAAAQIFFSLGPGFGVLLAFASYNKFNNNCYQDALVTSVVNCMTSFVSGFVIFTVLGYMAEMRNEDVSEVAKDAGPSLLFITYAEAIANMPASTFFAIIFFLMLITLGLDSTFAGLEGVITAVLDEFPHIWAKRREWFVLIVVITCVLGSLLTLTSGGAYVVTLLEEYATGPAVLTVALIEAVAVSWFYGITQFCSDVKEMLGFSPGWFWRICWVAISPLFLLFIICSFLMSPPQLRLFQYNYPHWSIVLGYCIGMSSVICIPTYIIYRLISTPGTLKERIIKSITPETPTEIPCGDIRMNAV
# Sequence of guinea pig Sigma Receptor, Non-selective Binding, SIGMAR1 (gene 100135589) (Q60492 whole entry, looked up): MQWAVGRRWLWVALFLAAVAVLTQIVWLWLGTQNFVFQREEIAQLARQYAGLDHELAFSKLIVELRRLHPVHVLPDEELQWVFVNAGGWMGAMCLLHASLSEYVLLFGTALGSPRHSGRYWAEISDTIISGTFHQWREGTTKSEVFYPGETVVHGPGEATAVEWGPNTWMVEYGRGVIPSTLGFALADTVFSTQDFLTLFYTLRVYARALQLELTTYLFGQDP
# Sequence of rat Androgen Receptor (AR), Ar (gene 24208) (P15207 whole entry, looked up): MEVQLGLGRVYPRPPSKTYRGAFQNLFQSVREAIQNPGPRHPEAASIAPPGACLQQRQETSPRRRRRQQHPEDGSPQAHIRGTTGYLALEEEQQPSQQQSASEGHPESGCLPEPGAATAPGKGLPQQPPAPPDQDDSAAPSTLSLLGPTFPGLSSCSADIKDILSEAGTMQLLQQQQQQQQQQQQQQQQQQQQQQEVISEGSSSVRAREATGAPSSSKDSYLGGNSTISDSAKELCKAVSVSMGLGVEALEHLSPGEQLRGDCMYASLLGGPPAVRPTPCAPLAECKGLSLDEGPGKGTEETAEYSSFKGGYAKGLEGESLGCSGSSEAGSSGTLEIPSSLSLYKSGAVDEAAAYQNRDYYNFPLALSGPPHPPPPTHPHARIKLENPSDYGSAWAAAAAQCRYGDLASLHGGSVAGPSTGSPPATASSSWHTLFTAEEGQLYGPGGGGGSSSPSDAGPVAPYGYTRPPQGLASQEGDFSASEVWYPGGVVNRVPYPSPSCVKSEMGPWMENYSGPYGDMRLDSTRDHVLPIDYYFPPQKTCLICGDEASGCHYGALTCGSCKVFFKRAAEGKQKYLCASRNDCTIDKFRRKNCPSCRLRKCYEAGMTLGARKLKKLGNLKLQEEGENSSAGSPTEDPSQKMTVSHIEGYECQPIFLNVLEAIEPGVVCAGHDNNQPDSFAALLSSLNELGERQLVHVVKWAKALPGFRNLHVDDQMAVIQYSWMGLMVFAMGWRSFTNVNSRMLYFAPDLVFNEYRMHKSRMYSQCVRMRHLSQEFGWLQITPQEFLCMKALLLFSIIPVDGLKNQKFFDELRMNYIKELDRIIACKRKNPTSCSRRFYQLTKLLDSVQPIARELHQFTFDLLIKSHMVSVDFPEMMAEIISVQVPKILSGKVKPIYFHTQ
compound,measurement,setting,value
O=c1c(O)c(-c2ccc(O)cc2O)oc2cc(O)cc(O)c12,AC50,[1],25 µM (active)
same,AC50,[2],25 µM (active)
same,AC50,[3],6.31 µM (active)
CC1=NN(c2ccc(S(=O)(=O)O)cc2)C(=O)C1N=Nc1ccccc1 (stereo not given),AC50,[2],12.8 µM (active)
Cc1ccc([N+](=O)[O-])cc1N,outcome,[4],inactive
same,outcome,[3],inactive
same,outcome,[5],inactive
CC/C=C\C/C=C\C/C=C\CCCCCCCC(=O)OC,outcome,[4],inactive
same,AC50,[2],8.39 µM (active)
C=C(C)C1CC=C(C)CC1 (stereo not given),outcome,[2],inactive
Oc1ccc(-c2ccccc2)c(Cl)c1,outcome,[1],inactive
same,AC50,[6],16.3 µM (active)
CCC(C)c1ccccc1 (stereo not given),outcome,[4],inactive
CCCCCCCCCC[N+](C)(CCCCCCCCCC)CCC[Si](OC)(OC)OC,AC50,[1],25 µM (active)
same,outcome,[2],inactive
same,AC50,[3],4.21 µM (active)
CCCCCCCOC(=O)c1ccc(O)cc1,AC50,[2],7.77 µM (active)
CCCCC/C=C\C/C=C\CCCCCCCC(=O)O,outcome,[7],inactive
same,AC50,[3],4.88 µM (active)
CC(C)[N+](C)(CCOC(=O)C1c2ccccc2Oc2ccccc21)C(C)C,outcome,[2],inactive
same,AC50,[8],2.4 µM (active)
CN(C)c1ccc2nc3ccc(=[N+](C)C)cc-3sc2c1,AC50,[1],32.7 µM (active)
same,AC50,[7],7.57 µM (active)
CCCCCCOc1ccc(N)cc1,outcome,[2],inactive
same,outcome,[3],inactive
CCCCNS(=O)(=O)c1ccc(C)cc1,outcome,[1],inactive
same,outcome,[3],inactive
CC(C)CCCCCOC(=O)CS,outcome,[4],inactive
O=C(O)c1cc(O)c2ccccc2c1O,outcome,[1],inactive
same,AC50,[7],18.4 µM (active)
same,AC50,[2],9.52 µM (active)
same,AC50,[3],5.21 µM (active)
CC(C)c1ccc(O)c(C(C)C)c1,outcome,[7],inactive
CC(C)(C)C1CCC(=O)CC1,outcome,[3],inactive
Cc1cc(=O)[nH]c(=O)[nH]1,outcome,[4],inactive
CCOC(=O)/C=C\C(=O)OCC,outcome,[2],inactive
CCc1cccc(CC)c1,outcome,[2],inactive
CCc1cccc(C)c1N,outcome,[3],inactive
CC(C)c1cc(C(C)C)cc(C(C)C)c1,outcome,[3],inactive
CCCCC(=O)O,AC50,[2],8.11 µM (active)
same,outcome,[2],inactive
C=C1C[C@H]2[C@@H]3C=C(C)C4=CC(=O)CC[C@]4(C)[C@H]3CC[C@]2(C)[C@@]1(OC(C)=O)C(C)=O,AC50,[2],0.00144 µM (active)
same,AC50,[3],4.1 µM (active)
CCCC(CC)c1ccccc1 (stereo not given),outcome,[2],inactive
O=S(=O)(O)c1ccc(N=Nc2c(O)ccc3ccccc23)cc1,AC50,[1],31.9 µM (active)
same,AC50,[7],17.1 µM (active)
same,AC50,[2],17.2 µM (active)
CO[Si](CCCS)(OC)OC,outcome,[2],inactive
CCN(CC)c1cccc(C)c1,AC50,[8],38.5 µM (active)
Oc1ccc(/C=C/c2cc(O)cc(O)c2)cc1,outcome,[5],inactive
